# Measured values: PubChem BioAssay AID1159580 (chemical genetic matrix, 2015)
# Out of some 5,500 compounds screened, about 2,000 (36%) were called active. Another 18% or so got no clear call; they are omitted. The list shows a part of the results. A number with no mark means an inactive call. No stated cut-off is given here; in the data, active means normalized growth mostly below about 0.91 (no sharp cut-off); inconclusive means no clear call, values can overlap the other calls; inactive means mostly above about 0.92.
# Assay: chemical genetic growth profiling, strain panel (AID 1159580);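 further: tested at 20 µM; growth read once vehicle control cultures reached saturation at 30 °C; 1 = growth at the plate median or of vehicle wells; lower values mean less growth of the strain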
# Details: growth OD
smiles,measurement,setting,value
CC1=CC(=O)C(C(C)C)=CC1=O,normalized growth,"S. cerevisiae deletion strains, locus YJR066W, strain TOR1, hits give low values",0.903
same,normalized growth,"S. cerevisiae deletion strains, locus YKL009W, strain mrt4, hits give low values",0.936
same,normalized growth,"S. cerevisiae deletion strains, locus YKL068W, hits give low values",0.961
same,normalized growth,"S. cerevisiae deletion strains, locus YKL085W, strain MDH1 (second series), hits give low values",0.965
same,normalized growth,"S. cerevisiae deletion strains, locus YKL085W, strain MDH1, hits give low values",0.965
same,normalized growth,"S. cerevisiae deletion strains, locus YKL160W, strain elf1, hits give low values",0.951
same,normalized growth,"S. cerevisiae deletion strains, locus YKL190W, strain CNB1, hits give low values",0.946
same,normalized growth,"S. cerevisiae deletion strains, locus YKR001C, strain vps1, hits give low values",0.727 (active)
same,normalized growth,"S. cerevisiae deletion strains, locus YKR026C, strain gcn3, hits give low values",0.903 (active)
same,normalized growth,"S. cerevisiae deletion strains, locus YKR091W, strain srl3, hits give low values",0.999
same,normalized growth,"S. cerevisiae deletion strains, locus YLL001W, strain dnm1, hits give low values",1.01
same,normalized growth,"S. cerevisiae deletion strains, locus YLL026W, hits give low values",0.838 (active)
same,normalized growth,"S. cerevisiae deletion strains, locus YLL041C, strain sdh2, hits give low values",0.95
same,normalized growth,"S. cerevisiae deletion strains, locus YLR027C, strain aat2, hits give low values",0.638 (active)
same,normalized growth,"S. cerevisiae deletion strains, locus YLR039C, strain RIC1, hits give low values",0.691
same,normalized growth,"S. cerevisiae deletion strains, locus YLR058C, strain SHM2, hits give low values",0.946
same,normalized growth,"S. cerevisiae deletion strains, locus YLR102C, strain apc9, hits give low values",0.95
same,normalized growth,"S. cerevisiae deletion strains, locus YLR113W, strain HOG1, hits give low values",0.986
same,normalized growth,"S. cerevisiae deletion strains, locus YLR221C, strain rsa3, hits give low values",0.355 (active)
same,normalized growth,"S. cerevisiae deletion strains, locus YLR258W, strain gsy2, hits give low values",0.902 (active)
same,normalized growth,"S. cerevisiae deletion strains, locus YLR262C, strain YPT6 (second series), hits give low values",0.724 (active)
same,normalized growth,"S. cerevisiae deletion strains, locus YLR262C, strain YPT6, hits give low values",0.643
same,normalized growth,"S. cerevisiae deletion strains, locus YLR268W, strain sec22, hits give low values",0.764 (active)
same,normalized growth,"S. cerevisiae deletion strains, locus YLR320W, strain mms22, hits give low values",0.721 (active)
same,normalized growth,"S. cerevisiae deletion strains, locus YLR330W, strain CHS5, hits give low values",0.648 (active)
same,normalized growth,"S. cerevisiae deletion strains, locus YLR342W, strain FKS1 (second series), hits give low values",0.749 (active)
same,normalized growth,"S. cerevisiae deletion strains, locus YLR342W, strain FKS1, hits give low values",1.01
same,normalized growth,"S. cerevisiae deletion strains, locus YLR357W, strain rsc2, hits give low values",0.632 (active)
same,normalized growth,"S. cerevisiae deletion strains, locus YLR370C, strain arc18, hits give low values",1.01
same,normalized growth,"S. cerevisiae deletion strains, locus YLR371W, strain rom2, hits give low values",0.715 (active)
same,normalized growth,"S. cerevisiae deletion strains, locus YLR384C, strain iki3, hits give low values",0.987
same,normalized growth,"S. cerevisiae deletion strains, locus YLR418C, strain cdc73, hits give low values",0.54 (active)
same,normalized growth,"S. cerevisiae deletion strains, locus YML016C, strain PPZ1, hits give low values",0.978
same,normalized growth,"S. cerevisiae deletion strains, locus YML032C, strain rad52, hits give low values",0.89 (active)
same,normalized growth,"S. cerevisiae deletion strains, locus YML120C, strain ndi1, hits give low values",0.13 (active)
same,normalized growth,"S. cerevisiae deletion strains, locus YML124C, strain tub3, hits give low values",0.943
same,normalized growth,"S. cerevisiae deletion strains, locus YMR058W, strain fet3, hits give low values",0.759 (active)
same,normalized growth,"S. cerevisiae deletion strains, locus YMR078C, strain ctf18, hits give low values",0.912
same,normalized growth,"S. cerevisiae deletion strains, locus YMR125W, strain sto1, hits give low values",0.397 (active)
same,normalized growth,"S. cerevisiae deletion strains, locus YMR129W, hits give low values",0.839 (active)
same,normalized growth,"S. cerevisiae deletion strains, locus YMR205C, strain PFK2, hits give low values",0.868 (active)
same,normalized growth,"S. cerevisiae deletion strains, locus YMR223W, strain ubp8, hits give low values",0.847 (active)
same,normalized growth,"S. cerevisiae deletion strains, locus YMR231W, strain pep5, hits give low values",1.01
same,normalized growth,"S. cerevisiae deletion strains, locus YMR307W, strain GAS1, hits give low values",0.49 (active)
same,normalized growth,"S. cerevisiae deletion strains, locus YNL067W, strain RPL9B, hits give low values",0.925
same,normalized growth,"S. cerevisiae deletion strains, locus YNL071W, strain lat1, hits give low values",0.274 (active)
same,normalized growth,"S. cerevisiae deletion strains, locus YNL183C, strain NPR1, hits give low values",0.892
same,normalized growth,"S. cerevisiae deletion strains, locus YNL209W, strain ssb2, hits give low values",1
same,normalized growth,"S. cerevisiae deletion strains, locus YNL233W, strain BNI4, hits give low values",0.657 (active)
same,normalized growth,"S. cerevisiae deletion strains, locus YNL248C, strain rpa49, hits give low values",0.409 (active)
same,normalized growth,"S. cerevisiae deletion strains, locus YNL250W, strain rad50, hits give low values",0.972
same,normalized growth,"S. cerevisiae deletion strains, locus YNL271C, strain bni1, hits give low values",0.917 (active)
same,normalized growth,"S. cerevisiae deletion strains, locus YNL298W, strain CLA4, hits give low values",0.899 (active)
same,normalized growth,"S. cerevisiae deletion strains, locus YNL307C, strain MCK1, hits give low values",0.589 (active)
same,normalized growth,"S. cerevisiae deletion strains, locus YNL322C, strain KRE1 (second series), hits give low values",0.876 (active)
same,normalized growth,"S. cerevisiae deletion strains, locus YNR049C, strain mso1, hits give low values",0.986
same,normalized growth,"S. cerevisiae deletion strains, locus YNR052C, strain pop2, hits give low values",0.922
same,normalized growth,"S. cerevisiae deletion strains, locus YOL012C, strain htz1",0.626
same,normalized growth,"S. cerevisiae deletion strains, locus YOL147C, strain pex11, hits give low values",0.872 (active)
same,normalized growth,"S. cerevisiae deletion strains, locus YOR001W, strain rrp6, hits give low values",0.664 (active)
same,normalized growth,"S. cerevisiae deletion strains, locus YOR061W, strain CKA2, hits give low values",0.98
same,normalized growth,"S. cerevisiae deletion strains, locus YOR069W, strain VPS5, hits give low values",0.961
same,normalized growth,"S. cerevisiae deletion strains, locus YOR070C, strain gyp1, hits give low values",0.976
same,normalized growth,"S. cerevisiae deletion strains, locus YOR080W, strain dia2, hits give low values",0.999
same,normalized growth,"S. cerevisiae deletion strains, locus YOR083W, strain WHI5, hits give low values",0.904
same,normalized growth,"S. cerevisiae deletion strains, locus YOR106W, strain vam3, hits give low values",0.72 (active)
same,normalized growth,"S. cerevisiae deletion strains, locus YOR136W, strain idh2, hits give low values",0.924
same,normalized growth,"S. cerevisiae deletion strains, locus YOR144C, strain elg1, hits give low values",0.916 (active)
same,normalized growth,"S. cerevisiae deletion strains, locus YOR184W, strain ser1, hits give low values",0.686 (active)
same,normalized growth,"S. cerevisiae deletion strains, locus YOR231W, strain MKK1, hits give low values",0.967
same,normalized growth,"S. cerevisiae deletion strains, locus YOR265W, strain rbl2, hits give low values",0.997
same,normalized growth,"S. cerevisiae deletion strains, locus YOR270C, strain vph1, hits give low values",0.777
same,normalized growth,"S. cerevisiae deletion strains, locus YOR290C, strain snf2, hits give low values",0.844 (active)
same,normalized growth,"S. cerevisiae deletion strains, locus YOR316C, strain cot1, hits give low values",0.949
same,normalized growth,"S. cerevisiae deletion strains, locus YPL051W, strain arl3, hits give low values",0.886 (active)
same,normalized growth,"S. cerevisiae deletion strains, locus YPL078C, strain atp4, hits give low values",0.912
same,normalized growth,"S. cerevisiae deletion strains, locus YPL106C, strain sse1, hits give low values",0.923
same,normalized growth,"S. cerevisiae deletion strains, locus YPL240C, strain hsp82, hits give low values",0.837 (active)
same,normalized growth,"S. cerevisiae deletion strains, locus YPL241C, strain CIN2, hits give low values",0.925 (active)
same,normalized growth,"S. cerevisiae deletion strains, locus YPL256C, strain CLN2, hits give low values",0.964
same,normalized growth,"S. cerevisiae deletion strains, locus YPR119W, strain clb2, hits give low values",0.938
same,normalized growth,"S. cerevisiae deletion strains, locus YPR141C, strain kar3, hits give low values",0.941
same,normalized growth,"S. cerevisiae deletion strains, locus YPR163C, strain tif3, hits give low values",0.725 (active)
same,normalized growth,"S. cerevisiae deletion strains, locus YPR167C, strain met16, hits give low values",0.916 (active)
same,normalized growth,"S. cerevisiae deletion strains, strain wtn01, hits give low values",0.797 (active)
same,normalized growth,"S. cerevisiae strains, strain wild type, hits give low values",0.579 (active)
